A short description of assay [1]: BET inhibitor-based combinations targeting novel dependencies in MECOM-rearranged (r) AML: SET-2 cell line (AID 2202231). Also: nearly all actives have a fitted effect of over 35% in size.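 As to viability: plate controls were DMSO treated cells for no effect and wells without cells for full effect.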 Particulars: SET-2 AML cells viability, CellTiter-Glo luminescence, 48 h; viability: active compounds read low, concentration not given here. Put shortly: (§1)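 500 cells/well; 11-pt dose curve; 48 h, standard incubator; CellTiter-Glo luminescence after 15 min RT; DMSO/empty-well normalization; AUC plus Z-AUC (mean-centered within each line).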

The nature of assay [2]: BET inhibitor-based combinations targeting novel dependencies in MECOM-rearranged (r) AML: OCI-AML3 cell line (AID 2202232). Also: nearly all actives have a fitted effect of over 35% in size. Particulars: CellTiter-Glo luminescence, 48 h; Potency: OCI-AML3 viability; series mostly up to 46 µM. In short, it runs like this: as §1
A short description of assay [3]: BET inhibitor-based combinations targeting novel dependencies in MECOM-rearranged (r) AML: MV-4-11 cell line (AID 2202233). Also: nearly all actives have a fitted effect of over 45% in size. Particulars: MV-4-11 AML viability, CellTiter-Glo luminescence, 48 h; series mostly up to 46 µM. Put shortly:
(§2)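 Cells were plated at 500 per well and exposed to each drug across an 11-point dose range for 48 hr at standard incubator conditions. Viability was read by CellTiter-Glo luminescence, and activity was expressed as AUC and per-cell-line Z-transformed AUC.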

Assay [4] concerns the target Retinaldehyde dehydrogenase 3 (Homo sapiens) (UniProt P47895). Description: qHTS for Inhibitors of the Aldehyde Dehydrogenase Family (ALDH1A3) Primary screen (AID 2061315). Particulars: ALDH inhibition qHTS; series mostly up to 56 µM.
The nature of assay [5]: BET inhibitor-based combinations targeting novel dependencies in MECOM-rearranged (r) AML: HNT-34 cell line (AID 2202234). Also: nearly all actives have a fitted effect of over 35% in size. Particulars: HNT-34 AML viability, CellTiter-Glo luminescence, 48 h; series mostly up to 46 µM. Put shortly:
as §2

The nature of assay [6]: BET inhibitor-based combinations targeting novel dependencies in MECOM-rearranged (r) AML: UCSD-AML1 cell line (AID 2202235). Also: nearly all actives have a fitted effect of over 40% in size. Particulars: UCSD-AML1 AML cells viability, CellTiter-Glo, 48 h; series mostly up to 46 µM. Put shortly: as §2
Assay [7] can be described thus: BET inhibitor-based combinations targeting novel dependencies in MECOM-rearranged (r) AML: AML-191 cell line (AID 2202236; also: nearly all actives have a fitted effect of over 35% in size). Particulars: AML-191 viability, CellTiter-Glo luminescence, 48 h; series mostly up to 46 µM. Put shortly:
as §1

The nature of assay [8]: BET inhibitor-based combinations targeting novel dependencies in MECOM-rearranged (r) AML: AML-194 cell line (AID 2202237; also: nearly all actives have a fitted effect of over 40% in size). Particulars: AML-194 (MECOM-r AML) viability, CellTiter-Glo, 48 h; series mostly up to 46 µM. In short, it runs like this: as §1

Inconclusive results are not listed. A number with no mark means an inactive call. Activity calls are given as the source filed them. Calls follow the shape of the dose curve; as a rule, active = well fitted curve in the direction sought with a large enough effect; inconclusive = small, poorly fitted or top-dose-only effect, or another doubt; inactive = no such curve, though single readings can be large; an effect the other way counts as inactive or inconclusive.
Potency is read from the fitted curve at half-maximal effect.

Turning to `Cc1[nH]c(/C=C2\C(=O)Nc3ccccc32)c(C)c1CCC(=O)O`, the viability in assay [1] is 83.1%. The Potency is 20.9 µM (active) in assay [2] and 13.2 µM (active) in assay [3].
With `C[C@H](O)[C@@H]1C(=O)N2C(C(=O)O)=C(S[C@@H]3CN[C@H](CNS(N)(=O)=O)C3)[C@@H](C)[C@@H]12`, the Potency entry in assay [4], in assay [2], in assay [5], in assay [6], in assay [7] and in assay [8] was “inactive” throughout. Further, in assay [1], the viability is 118%.
For the compound `C=CCNC1=C2CC(C)CC(OC)C(O)C(C)/C=C(\C)C(OC(N)=O)C(OC)/C=C/C=C(\C)C(=O)NC(=CC1=O)C2=O` (configuration not stated), the Potency was 8.33 µM (active) in assay [1]; 0.662 µM (active) in assay [2]; 0.166 µM (active) in assay [3]; 3.32 µM (active) in assay [5]; 1.32 µM (active) in assay [6].
`COc1ccc(Oc2cc(NCCC(F)(F)F)c3ncc(-c4ccc(C(=O)NC5CC5)c(C)c4)n3n2)c(F)c1F`: in assay [1], the viability is 80.2%. The Potency in assay [2] is 0.0235 µM (active); in assay [3] it was 0.0661 µM (active); in assay [5] it was 0.417 µM (active).
As for `CCC(=O)NC[C@H](Cc1ccc(OCCc2nc(-c3ccccc3)oc2C)cc1)N/C(C)=C\C(=O)c1ccc(C(F)(F)F)cc1`, the viability in assay [1] is 111%. Besides, the Potency in assay [2] was 20.9 µM (active); in assay [3], 23.5 µM (active).
In the case of `NS(=O)(=O)c1ccc(S(=O)(=O)Nc2cccc3c(Cl)c[nH]c23)cc1`, the Potency is 14.8 µM (active) in assay [1]; 2.95 µM (active) in assay [2]; 0.59 µM (active) in assay [3]; 1.32 µM (active) in assay [5]; 2.35 µM (active) in assay [6].
For the compound `CN(C)c1ccc(Nc2nc(N)n(C(=O)c3c(F)cccc3F)n2)cc1`, the Potency is 14.1 µM (active) in assay [4]; 18.6 µM (active) in assay [1]; 23.5 µM (active) in assay [2]; 4.17 µM (active) in assay [3]; 14.8 µM (active) in assay [5]; 2.63 µM (active) in assay [6]. In addition, the Potency in assay [7] is 18.6 µM (active).
Consider `O=C(NOCCO)c1ccc2cncn2c1Nc1ccc(I)cc1F`, for which the Potency in assay [1] was 18.6 µM (active); in assay [2], 0.0934 µM (active); in assay [3] it was 0.742 µM (active); in assay [5], 0.525 µM (active).
`COc1cc2c3c(n(CCCNCCO)c(=O)c2cc1OC)-c1cc2c(cc1C3=O)OCO2`: the Potency in assay [1] is 0.148 µM (active); in assay [2] it was 0.0934 µM (active); in assay [3], 0.059 µM (active); in assay [5], 0.059 µM (active); in assay [6] it was 0.0742 µM (active); in assay [7] it was 0.166 µM (active).
`CC(C)Oc1ccc(-c2nc(-c3cccc4c3CC[C@@H]4NCCO)no2)cc1C#N`: in assay [1], the viability was 97.4%.
In the case of `CN(C)CCCN=c1c2ccccc2n(C)c2[nH]c(=O)n(C)c(=O)c12`, the Potency in assay [1] was 23.5 µM (active); in assay [2], 18.6 µM (active); in assay [3], 9.34 µM (active); in assay [5] it was 23.5 µM (active); in assay [6] it was 26.3 µM (active); in assay [7], 18.6 µM (active).
For the compound `CCOC(=O)C1=CCCCC1S(=O)(=O)Nc1ccc(F)cc1Cl` (configuration not stated), the Potency in assay [1] was 20.9 µM (active).
With `Cc1ccc(NC(=O)Nc2nnc(Sc3ncnc4cc(OCCCN5CCOCC5)ccc34)s2)cc1`, the viability in assay [1] is 111%. Further, the values for the Potency in assay [2], in assay [3] and in assay [5] were 14.8 µM (active), 0.0166 µM (active) and 14.8 µM (active), respectively.
Consider `O=C(NO)c1ccc(C2=Nc3ccccc3Oc3ccccc32)cc1`, for which the Potency is 2.95 µM (active) in assay [1]; 5.25 µM (active) in assay [2]; 1.86 µM (active) in assay [3]; 3.72 µM (active) in assay [5]; 4.17 µM (active) in assay [6]; 3.32 µM (active) in assay [7].
For `Cn1cc(/C=C/C(=O)c2cccc(F)c2)cc1/C=C/C(=O)NO`, the Potency in assay [1] was 1.48 µM (active); in assay [2] it was 3.32 µM (active); in assay [3], 4.68 µM (active).
As for `CN1C(N)=N[C@](C)(c2cc(NC(=O)c3ccc(F)cn3)ccc2F)CS1(=O)=O`, in assay [1], the viability is 121%. Besides, the Potency result in assay [2], in assay [3], in assay [5], in assay [6] and in assay [7] was “inactive” throughout.
Turning to `COc1ccc(-c2cc(C(O)C3CCCCN3)c3ccccc3n2)cc1` (configuration not stated), the Potency entry in assay [4] was “inactive”. In addition, the Potency is 14.8 µM (active) in assay [1]; 20.9 µM (active) in assay [2]; 13.2 µM (active) in assay [5]; 9.34 µM (active) in assay [6]; 14.8 µM (active) in assay [7]; 11.8 µM (active) in assay [8].
For the compound `CN(CCO)C1CCN(c2ccc(Nc3ncc4c5ccnc(F)c5n(C5CCCC5)c4n3)nc2)CC1`, the Potency was 2.04 µM (active) in assay [1], 0.182 µM (active) in assay [2], 0.129 µM (active) in assay [3] and 1.82 µM (active) in assay [5].
On to `N#C/C(=C\c1ccc(O)c(O)c1)C(=O)NCc1ccccc1`, for which the Potency is 14.8 µM (active) in assay [1], 5.9 µM (active) in assay [2] and 14.8 µM (active) in assay [3].
As to `C[C@H]1COCCN1c1cc(C2(S(=O)(=O)C3CC3)CC2)nc(-c2ccc(NC(=S)NCCO)cc2)n1`, the Potency in assay [1] was 0.417 µM (active); in assay [2] it was 0.833 µM (active); in assay [3] it was 0.0934 µM (active); in assay [5], 0.105 µM (active); in assay [6] it was 0.0105 µM (active).
For the compound `CN(C)C/C=C/C(=O)Nc1ccc(C(=O)N2CCC[C@@H](Nc3ncc(Cl)c(-c4c[nH]c5ccccc45)n3)C2)cc1`, the Potency in assay [1] is 5.9 µM (active); in assay [2] it was 0.372 µM (active); in assay [3], 0.235 µM (active); in assay [5], 0.235 µM (active); in assay [6], 0.468 µM (active); in assay [7] it was 2.35 µM (active). The Potency in assay [8] is 1.66 µM (active).

(Values after PubChem BioAssay (NCATS).)
